Potency and activity change, negative = inhibition data for 19 molecules are collected here from PubChem BioAssay (Tox21).

For experiment [1], the target named is Voltage-gated inwardly rectifying potassium channel KCNH2 (Homo sapiens) (UniProt Q12809). Nature of the experiment: Human Ether-a-go-go-Related Gene (hERG) channel small molecule antagonists: fluorescence cell-based qHTS assay (AID 1671200).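 Further: hERG-expressing U2OS cells given a thallium stimulus after FluxOR II dye loading; series mostly up to about 77 µM; nearly all actives have a fitted effect of over 50% in size.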 In a few lines:
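U2OS cells expressing the channel were plated at 1000 cells/well, incubated overnight at 37 C, then loaded with FluxOR II thallium-sensitive dye for 1 h at room temperature in the dark, with a further 10 min at room temperature before stimulation.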

In experiment [2] the target is Acetylcholinesterase (Homo sapiens) (UniProt P22303). As to the kind of experiment: Acetylcholinesterase (AChE) small molecule antagonists: fluorescence cell-based qHTS assay (AID 1347398; calls by dose curve; further: nearly all actives have a fitted effect of over 50% in size). Conditions: Potency: AChE activity. Put shortly: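 Cellular AChE activity read as thiocholine from acetylthiocholine hydrolysis, detected by Thiolite Green fluorescence at 490/520 nm after 40 min at room temperature. Compounds were pre-incubated 30 min at 37 C on adherent SH-SY5Y cells.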
A general note: In qHTS, concentration-response curves come from the screen itself.

For experiment [3] the target is unchanged. Nature of the experiment: Acetylcholinesterase (AChE) small molecule antagonists: enzyme-based qHTS assay with human liver microsomes (AID 1347399; calls by dose curve; further: nearly all actives have a fitted effect of over 60% in size; further: potency means the concentration at half of the fitted maximal effect). The note with it: Potency: qHTS inhibition. In a few lines: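 Recombinant human AChE (50 mU/mL in the enzyme mix) and human liver microsomes (0.25 mg/mL final) were preincubated with compound and NADPH (0.25 mg/mL final) for 30 min at 37 C. Acetylthiocholine/DTNB was then added; thiocholine was read colorimetrically after 10 min at room temperature.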

For experiment [4], the target named is Cytochrome P450 2C19 (Homo sapiens) (UniProt P33261). As to the kind of experiment: Cytochrome P450 Family 2 Subfamily C Member 19 (CYP2C19) small molecule antagonists: luciferase reporter qHTS assay (AID 1671197). Further: nearly all actives have a fitted effect of over 65% in size. Further: potency means the concentration at half of the fitted maximal effect. On activity change, negative = inhibition: series mostly up to about 120 µM. Put shortly:
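First, compounds are pinned into enzyme-substrate mix and held 10 min at room temperature. Second, NADPH regeneration solution is added and plates incubate 1 h at 37C. Third, detection reagent is added and luminescence read after 20 min.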
A general note: Reporter assays use an easily measured gene product as a stand-in for the process of interest.

The target of experiment [5] is Cytochrome P450 2C9 (Homo sapiens) (UniProt P11712). As to the kind of experiment: Cytochrome P450 Family 2 Subfamily C Member 9 (CYP2C9) small molecule antagonists: luciferase reporter qHTS assay (AID 1671198). Further: nearly all actives have a fitted effect of over 50% in size. Further: potency means the concentration at half of the fitted maximal effect. On activity change, negative = inhibition: series mostly up to about 120 µM. Put shortly: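 Enzyme-substrate mix preincubated with compound 10 min at room temperature; reaction started with NADPH regeneration solution, 1 h 37C. Luminescent luciferin product read after 20 min detection reagent.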

Experiment [6] addresses Cytochrome P450 1A2 (Homo sapiens) (UniProt P05177). Nature of the experiment: Cytochrome P450 Family 1 Subfamily A Member 2 (CYP1A2) small molecule antagonists: luciferase reporter qHTS assay (AID 1671199). Further: nearly all actives have a fitted effect of over 50% in size. Further: potency means the concentration at half of the fitted maximal effect. On activity change, negative = inhibition: series mostly up to about 120 µM. Put shortly: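 Luminescence from luciferin formed by CYP1A2 from a proluciferin substrate, read 20 min after detection reagent. Compound was pre-incubated 10 min with enzyme-substrate, and reaction started with NADPH regeneration solution for 1 h at room temperature; furafylline control.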

Experiment [7] concerns the target Cytochrome P450 2D6 (Homo sapiens) (UniProt P10635). Nature of the experiment: Cytochrome P450 Family 2 Subfamily D Member 6 (CYP2D6) small molecule antagonists: luciferase reporter qHTS assay (AID 1671196). Further: nearly all actives have a fitted effect of over 50% in size. Further: potency means the concentration at half of the fitted maximal effect. On activity change, negative = inhibition: series mostly up to about 120 µM. Put shortly:
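CYP2D6 activity was followed as luminescence from its luciferin product after a 1 h NADPH-driven reaction at room temperature. Enzyme-substrate mix and compound were pre-incubated for 10 min, and the signal was read 20 min after adding detection reagent.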

Experiment [8] concerns the target Cytochrome P450 3A4 (Homo sapiens) (UniProt P08684). As to the kind of experiment: Cytochrome P450 Family 3 Subfamily A Member 4 (CYP3A4) small molecule antagonists: luciferase reporter qHTS assay (AID 1671201). Further: nearly all actives have a fitted effect of over 50% in size. Further: potency means the concentration at half of the fitted maximal effect. On activity change, negative = inhibition: series mostly up to about 120 µM. Put shortly:
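P450-Glo CYP3A4 system with proluciferin substrate; compounds preincubated 10 min RT with enzyme-substrate mix, then NADPH regeneration added for 1 h RT. Detection reagent 20 min, luminescence read as relative luminescence units.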

Several values for one entry are separate records, joined by “and”; a condition that tells them apart may be missing. Equal values may be shown once. Records with an inconclusive call do not appear. More than one record can exist for a structure, and the calls need not agree. Activity calls are given as the source filed them. Unless noted, the call rests on the fitted dose curve; in most records, active means well fitted curve in the direction sought with a large enough effect in the repeat runs; inconclusive means weak or mixed curves; inactive means no such curve, though single readings can be large; an effect the other way counts as inactive or inconclusive.
On the % scale 0 is the no-effect control and ±100 the full control effect.

Cytochrome P450 2C9 (Homo sapiens), sequence (P11712 whole entry, looked up): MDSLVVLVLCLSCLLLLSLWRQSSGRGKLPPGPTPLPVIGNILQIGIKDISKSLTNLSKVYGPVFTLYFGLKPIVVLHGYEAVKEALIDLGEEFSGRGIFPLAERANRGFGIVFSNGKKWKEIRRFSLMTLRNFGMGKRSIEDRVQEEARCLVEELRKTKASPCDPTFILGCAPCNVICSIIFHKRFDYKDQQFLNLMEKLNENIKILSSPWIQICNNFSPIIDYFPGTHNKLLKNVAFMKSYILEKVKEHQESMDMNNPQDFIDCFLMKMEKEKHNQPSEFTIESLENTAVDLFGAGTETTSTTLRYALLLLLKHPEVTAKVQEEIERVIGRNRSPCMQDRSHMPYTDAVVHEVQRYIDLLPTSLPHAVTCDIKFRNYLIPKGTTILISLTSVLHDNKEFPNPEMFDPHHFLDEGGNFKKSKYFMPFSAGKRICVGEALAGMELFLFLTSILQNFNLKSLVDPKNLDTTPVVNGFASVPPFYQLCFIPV
Cytochrome P450 2D6 (Homo sapiens), sequence (P10635 whole entry, looked up): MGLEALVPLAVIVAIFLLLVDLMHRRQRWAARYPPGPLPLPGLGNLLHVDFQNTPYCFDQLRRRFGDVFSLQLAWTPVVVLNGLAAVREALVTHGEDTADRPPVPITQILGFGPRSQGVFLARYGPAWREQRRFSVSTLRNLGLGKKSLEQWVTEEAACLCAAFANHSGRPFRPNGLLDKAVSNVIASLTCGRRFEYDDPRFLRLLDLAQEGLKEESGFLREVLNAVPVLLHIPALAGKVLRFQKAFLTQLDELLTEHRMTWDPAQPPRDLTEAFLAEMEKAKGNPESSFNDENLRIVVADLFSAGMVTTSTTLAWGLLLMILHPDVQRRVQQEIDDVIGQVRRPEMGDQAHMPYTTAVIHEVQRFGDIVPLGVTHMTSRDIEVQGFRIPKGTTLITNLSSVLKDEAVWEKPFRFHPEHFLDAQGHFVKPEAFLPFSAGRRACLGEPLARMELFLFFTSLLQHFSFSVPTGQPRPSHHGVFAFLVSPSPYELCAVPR
Voltage-gated inwardly rectifying potassium channel KCNH2 (Homo sapiens), sequence (Q12809 whole entry, looked up): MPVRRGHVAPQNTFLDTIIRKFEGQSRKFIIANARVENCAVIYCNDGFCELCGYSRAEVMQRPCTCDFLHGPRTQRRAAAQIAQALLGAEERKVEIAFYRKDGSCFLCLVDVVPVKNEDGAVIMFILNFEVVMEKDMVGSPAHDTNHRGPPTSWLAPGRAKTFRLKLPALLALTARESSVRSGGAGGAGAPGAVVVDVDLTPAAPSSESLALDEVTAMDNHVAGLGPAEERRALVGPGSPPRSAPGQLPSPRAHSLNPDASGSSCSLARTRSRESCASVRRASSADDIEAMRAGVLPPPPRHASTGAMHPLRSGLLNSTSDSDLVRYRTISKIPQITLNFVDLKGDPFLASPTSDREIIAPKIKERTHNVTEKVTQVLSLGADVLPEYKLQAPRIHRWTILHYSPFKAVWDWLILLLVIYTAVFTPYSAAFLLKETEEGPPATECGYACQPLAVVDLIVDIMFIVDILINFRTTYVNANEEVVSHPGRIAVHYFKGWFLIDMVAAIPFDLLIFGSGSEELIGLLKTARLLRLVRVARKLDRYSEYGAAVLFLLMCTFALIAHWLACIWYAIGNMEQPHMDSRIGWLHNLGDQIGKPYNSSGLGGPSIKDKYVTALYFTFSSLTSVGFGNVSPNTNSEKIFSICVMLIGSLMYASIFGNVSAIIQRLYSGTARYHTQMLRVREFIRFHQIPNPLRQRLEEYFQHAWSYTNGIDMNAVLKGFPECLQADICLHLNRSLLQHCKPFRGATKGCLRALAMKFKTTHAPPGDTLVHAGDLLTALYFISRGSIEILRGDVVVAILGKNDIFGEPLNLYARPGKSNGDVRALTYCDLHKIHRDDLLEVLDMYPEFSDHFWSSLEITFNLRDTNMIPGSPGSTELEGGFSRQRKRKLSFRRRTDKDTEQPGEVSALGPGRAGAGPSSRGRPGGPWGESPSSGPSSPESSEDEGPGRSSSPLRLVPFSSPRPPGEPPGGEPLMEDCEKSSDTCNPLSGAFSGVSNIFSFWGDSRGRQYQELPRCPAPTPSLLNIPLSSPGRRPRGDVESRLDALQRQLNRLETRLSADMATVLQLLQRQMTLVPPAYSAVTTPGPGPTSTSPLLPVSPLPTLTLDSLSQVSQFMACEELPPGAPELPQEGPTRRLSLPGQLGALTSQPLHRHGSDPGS
Cytochrome P450 3A4 (Homo sapiens), sequence (P08684 whole entry, looked up): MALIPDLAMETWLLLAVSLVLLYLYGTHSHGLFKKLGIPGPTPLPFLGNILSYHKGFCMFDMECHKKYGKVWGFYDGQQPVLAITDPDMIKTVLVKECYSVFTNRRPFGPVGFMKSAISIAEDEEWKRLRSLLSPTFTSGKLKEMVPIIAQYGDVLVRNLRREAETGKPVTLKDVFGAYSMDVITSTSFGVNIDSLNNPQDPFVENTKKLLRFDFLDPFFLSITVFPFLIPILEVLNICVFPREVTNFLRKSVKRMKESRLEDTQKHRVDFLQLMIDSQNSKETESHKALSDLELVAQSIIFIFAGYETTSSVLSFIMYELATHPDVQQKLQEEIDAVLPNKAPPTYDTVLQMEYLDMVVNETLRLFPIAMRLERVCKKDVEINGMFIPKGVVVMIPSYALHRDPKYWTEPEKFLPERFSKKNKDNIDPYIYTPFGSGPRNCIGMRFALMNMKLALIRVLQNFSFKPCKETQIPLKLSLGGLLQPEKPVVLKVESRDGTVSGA
Cytochrome P450 2C19 (Homo sapiens), sequence (P33261 whole entry, looked up): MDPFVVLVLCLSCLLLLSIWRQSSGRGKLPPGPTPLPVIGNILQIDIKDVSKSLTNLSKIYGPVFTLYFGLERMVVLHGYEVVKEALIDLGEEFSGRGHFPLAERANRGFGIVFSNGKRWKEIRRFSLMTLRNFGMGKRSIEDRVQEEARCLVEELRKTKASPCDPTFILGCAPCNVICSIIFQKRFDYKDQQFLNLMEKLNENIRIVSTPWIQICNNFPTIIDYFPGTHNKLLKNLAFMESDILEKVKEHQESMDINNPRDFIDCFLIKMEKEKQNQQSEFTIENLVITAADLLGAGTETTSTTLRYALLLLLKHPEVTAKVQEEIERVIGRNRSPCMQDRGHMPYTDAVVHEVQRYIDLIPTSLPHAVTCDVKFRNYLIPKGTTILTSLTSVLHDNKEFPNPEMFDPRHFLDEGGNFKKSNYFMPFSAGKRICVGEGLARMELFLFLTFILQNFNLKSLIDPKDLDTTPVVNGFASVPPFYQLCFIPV
Cytochrome P450 1A2 (Homo sapiens), sequence (P05177 whole entry, looked up): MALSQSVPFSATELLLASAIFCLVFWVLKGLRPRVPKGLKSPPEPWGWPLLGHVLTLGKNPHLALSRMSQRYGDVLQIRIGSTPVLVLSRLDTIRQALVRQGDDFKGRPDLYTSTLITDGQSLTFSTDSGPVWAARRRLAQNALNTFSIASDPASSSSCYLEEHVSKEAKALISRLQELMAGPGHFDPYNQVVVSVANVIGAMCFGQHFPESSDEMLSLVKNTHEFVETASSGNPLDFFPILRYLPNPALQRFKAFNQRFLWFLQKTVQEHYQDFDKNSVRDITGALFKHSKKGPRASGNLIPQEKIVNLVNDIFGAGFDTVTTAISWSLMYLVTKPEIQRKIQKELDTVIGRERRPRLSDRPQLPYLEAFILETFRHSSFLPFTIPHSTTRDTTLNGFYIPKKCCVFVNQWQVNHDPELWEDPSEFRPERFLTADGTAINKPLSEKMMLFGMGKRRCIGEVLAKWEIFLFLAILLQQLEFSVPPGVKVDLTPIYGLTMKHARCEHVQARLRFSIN
Acetylcholinesterase (Homo sapiens), sequence (P22303 whole entry, looked up): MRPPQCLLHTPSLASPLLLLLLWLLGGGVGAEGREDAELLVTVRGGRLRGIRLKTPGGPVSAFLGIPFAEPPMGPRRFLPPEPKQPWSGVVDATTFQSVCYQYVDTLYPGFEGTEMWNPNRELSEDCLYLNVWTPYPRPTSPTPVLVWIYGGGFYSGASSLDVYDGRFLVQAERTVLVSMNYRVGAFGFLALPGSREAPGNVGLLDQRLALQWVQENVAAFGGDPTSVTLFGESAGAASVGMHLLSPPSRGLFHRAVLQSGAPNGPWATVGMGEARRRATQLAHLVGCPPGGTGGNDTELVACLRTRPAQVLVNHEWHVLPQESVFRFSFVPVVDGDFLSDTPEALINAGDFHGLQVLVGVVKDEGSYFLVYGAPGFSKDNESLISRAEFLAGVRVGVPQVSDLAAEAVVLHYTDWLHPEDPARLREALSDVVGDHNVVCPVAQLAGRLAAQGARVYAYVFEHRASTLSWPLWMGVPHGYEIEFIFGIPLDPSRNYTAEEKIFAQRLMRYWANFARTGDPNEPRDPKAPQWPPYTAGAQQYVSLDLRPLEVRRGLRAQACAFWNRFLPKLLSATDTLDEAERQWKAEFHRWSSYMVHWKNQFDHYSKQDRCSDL

`O=[N+]([O-])O.O=[N+]([O-])O.[Cd]`: the Potency result in experiment [1] is “inactive”.
As to `NNC(=O)c1ccccc1`, the Potency result in experiment [2], in experiment [3] and in experiment [1] was “inactive” in each case. Further, the Potency in experiment [4] was 41 µM (active); in experiment [5] it was 41 µM (active); in experiment [6] it was 32.6 µM (active).
For the molecule `CC(=O)[O-].CC(=O)[O-].O.O.[Cd+2]`, the Potency result in experiment [1] was “inactive”.
With `CCCCCCCCCCCCCCCC[N+](C)(C)C`, the Potency is 862 nM (active) and 1.42 µM (active) and 1.38 µM (active) in experiment [7]; 79.6 µM (active) and inactive in experiment [4]; “inactive and 79.6 µM (active)” in experiment [6]. For the same molecule, the Potency entry in experiment [5] and in experiment [8] was “inactive” in each case.
Consider `CCS(=O)(=O)c1cccnc1S(=O)(=O)NC(=O)Nc1nc(OC)cc(OC)n1`, for which the Potency result in experiment [2] and in experiment [3] was “inactive” throughout. In addition, the Potency is 63.3 µM (active) in experiment [4] and 71 µM (active) in experiment [5].
As for `CC(C)N1C(=O)N(c2ccccc2)CSC1=NC(C)(C)C`, the Potency entry in experiment [2] and in experiment [3] was “inactive” each time. Besides, the figures for the Potency in experiment [4], in experiment [6] and in experiment [8] were 7.1 µM (active), 31.7 µM (active) and 31.7 µM (active), respectively.
As for `CCCCCCCCCCCCCCCC[n+]1ccccc1`, the Potency result in experiment [3], in experiment [4] and in experiment [6] was “inactive” in each case.
`COc1cc(N)c(Cl)cc1C(=O)NC1CN2CCC1CC2` (configuration not stated): in experiment [7], the Potency is 13.8 µM (active). Besides, the Potency entry in experiment [8] is “inactive”.
For the molecule `O=CC(Br)(Br)Br`, the Potency entry in experiment [3] and in experiment [8] was “inactive” in each case. Moreover, the Potency in experiment [5] is 14.1 µM (active).
Consider `CC(=O)[O-].[Tl+]`, for which the Potency entry in experiment [1] was “inactive”.
For the molecule `CCC(C)(C)C(=O)OC1=C(c2ccc(Cl)cc2Cl)C(=O)OC12CCCCC2`, the Potency entry in experiment [2], in experiment [3], in experiment [7] and in experiment [1] was “inactive” each time. The Potency in experiment [8] was 14.2 µM (active).
As for `CC(C)[C@H](C(=O)OC(C#N)c1cccc(Oc2ccccc2)c1)c1ccc(OC(F)F)cc1` (some centres not stated), the Potency result in experiment [2], in experiment [3] and in experiment [1] was “inactive” throughout. The results for the Potency in experiment [4] and in experiment [5] were 17.8 µM (active) and 3.99 µM (active), respectively.
For `Nc1ccc([N+](=O)[O-])cc1Cl`, the Potency entry in experiment [2], in experiment [3], in experiment [4], in experiment [5], in experiment [1] and in experiment [8] was “inactive” throughout. The Potency in experiment [6] was 25.2 µM (active).
On to `CCOP(=S)(OCC)SCS(=O)(=O)C(C)(C)C`, for which the Potency was 8.94 µM (active) in experiment [3], 1.78 µM (active) in experiment [4], 5.64 µM (active) in experiment [5] and 2.83 µM (active) in experiment [8]. The Potency result in experiment [1] is “inactive”.
Take `CN(C)[C@@H]1C(=O)C(C(N)=O)=C(O)[C@@]2(O)C(=O)C3=C(O)c4c(O)ccc(Cl)c4[C@@](C)(O)[C@H]3C[C@@H]12`: the Potency result in experiment [1] is “inactive”.
Regarding `CC(=O)C(Cl)(Cl)Cl`, the Potency entry in experiment [2], in experiment [3], in experiment [1] and in experiment [8] was “inactive” each time. Further, in experiment [4], the Potency is 54.5 µM (active).
With `CN(C)C(=S)[S-].CN(C)C(=S)[S-].[Cu+2]`, in experiment [1], the activity change, negative = inhibition is -11.4% [at 15.8 µM] (inactive).
With `c1ccc(OCC2CO2)cc1` (configuration not stated), the Potency entry in experiment [1] is “inactive”.
For the molecule `Nc1ccccc1C(=O)Oc1ccc2ccccc2c1`, the Potency result in experiment [2], in experiment [3] and in experiment [8] was “inactive” throughout. Also, the Potency in experiment [4] is 35.6 µM (active); in experiment [5], 20 µM (active); in experiment [6], 14.2 µM (active).
